Bioassay records from PubChem.
TDP1 block: TDP1 (human) enzyme inhibition; Q9NUW8; recombinant TDP1, AlphaScreen DNA substrate cleavage; Potency, µM (highest dose often 130 µM), hits mostly inhibitors; 350,000 compounds, 0.28% hits; also: nearly all actives have a fitted effect of over 40% in size
Target sequence (Q9NUW8 whole entry, looked up): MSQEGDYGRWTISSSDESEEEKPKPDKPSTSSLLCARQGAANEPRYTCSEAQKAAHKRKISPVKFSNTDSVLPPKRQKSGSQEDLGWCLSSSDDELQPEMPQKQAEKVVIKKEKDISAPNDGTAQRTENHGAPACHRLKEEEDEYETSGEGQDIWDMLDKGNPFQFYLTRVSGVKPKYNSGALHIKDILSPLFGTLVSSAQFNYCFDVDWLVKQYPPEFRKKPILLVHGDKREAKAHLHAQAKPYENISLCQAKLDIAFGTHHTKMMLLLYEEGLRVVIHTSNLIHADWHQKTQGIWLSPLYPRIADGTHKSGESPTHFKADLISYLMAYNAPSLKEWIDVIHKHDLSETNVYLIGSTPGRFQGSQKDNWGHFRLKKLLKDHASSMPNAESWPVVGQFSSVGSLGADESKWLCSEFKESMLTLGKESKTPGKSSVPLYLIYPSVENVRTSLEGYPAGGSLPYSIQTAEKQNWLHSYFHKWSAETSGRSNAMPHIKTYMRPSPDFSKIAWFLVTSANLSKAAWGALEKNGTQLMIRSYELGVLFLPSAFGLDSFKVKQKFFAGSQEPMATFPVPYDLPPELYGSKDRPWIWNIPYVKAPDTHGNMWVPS
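Tdp1 1 nM final; 15 min RT w/ cpd; substrate 15 nM, 5 min; beads 10 ug/ml, 10 min; AlphaScreen read. Neg ctrl: no enzyme.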
TDP1 cell noCPT: qHTS for Inhibitors of human tyrosyl-DNA phosphodiesterase 1 (TDP1): qHTS in cells in absence of CPT; 420,000 compounds, 15% hits; AID 686978, 2013; DT40 Tdp1-/- hTDP1 cells, no CPT, ATP luminescence, 48 h; Potency, µM (titrated, usually from 46.2 µM), hits mostly inhibitors; also: nearly all actives have a fitted effect of over 55% in size
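A cellular qHTS used chicken DT40 cells lacking endogenous Tdp1 but carrying stably transfected human TDP1. Compounds were applied without camptothecin, and cell growth kinetics were judged by ATP-dependent luminescence after ≥48 hr.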
DT40 TDP1 CPT: DT40-hTDP1 cell growth loss with CPT | Potency, µM (top dose mostly 46.2 µM), actives largely listed as inhibitors | AID 686979 | chicken DT40 Tdp1-/-;hTDP1 cells + 20 nM CPT, ATP luminescence, 48 h | 420,000 compounds, 12% hits; also: nearly all actives have a fitted effect of over 55% in size
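Chicken DT40 Tdp1-/- cells stably complemented with human TDP1 were seeded at 400 cells/well in medium containing 20 nM camptothecin, exposed to pin-transferred compounds, and grown at 37 °C for at least 48 hr. Viability was read as ATP luminescence.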
HepG2 viability: HepG2 cytotoxicity, counter-screen for TGF-b inhibitors. HepG2 CAGA-GFP viability, ATP luminescence, 18 h. Potency, µM (titrated, usually from 46.1 µM), actives largely listed as cytotoxic. 410,000 compounds, 0.76% hits. AID 588856
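HepG2 CAGA-GFP cells (1000/well, DMEM with 1% FBS) received compound, then TGF-beta at 500 pg/mL final, and were incubated 18 hours at 37 degrees C. Viability was read by CellTiter-Glo luminescence. Media-only wells were set as complete cell-killing and DMSO as no toxicity.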
TGFb inhibitor: inhibitors of TGF-b signaling; Potency, µM (titrated, usually from 46.1 µM), hits mostly inhibitors; HepG2 CAGA-GFP TGF-b/SMAD3 reporter, GFP fluorescence, 18 h; TGF-beta stimulated, 500 pg/mL final; 410,000 compounds, 1.2% hits; also: nearly all actives have a fitted effect of over 65% in size
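Per well, imaged GFP fluorescence of HEPG2 CAGA-GFP cells gives the signal; cells get compound, then TGF-beta (500 pg/mL final), 18 h at 37 degrees C; %Activity versus -TGF-beta and +DMSO controls.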
IL1B secr inh: inflammasome signaling inhibition, IL-1 beta readout | THP-1 LPS/ATP IL-1B secretion, AlphaLISA, 16 h; active compounds read low | 360,000 compounds, 4.7% hits | activity change, % at 57.5 µM; in the data active = activity change below about -50%; inconclusive = mostly about -30% to -49%
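Secreted IL-1B measured by AlphaLISA bead assay after 16 h compound exposure of THP-1 cells; compounds (final up to 57.5 uM) added 1 h before LPS (250 ng/mL) and ATP (1.25 mM) stimulation; lower signal means less secretion.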
Of the large screens only hits and unclear results are named; the others gave an inactive call; ! = not active in a repeat. A selection: hits, their analogues and other compounds. The true share with any hit is near 18%. Unless noted, calls follow the shape of the dose curve; as a rule, active = well fitted curve in the direction sought with a large enough effect; inconclusive = small, poorly fitted or top-dose-only effect, or another doubt; inactive = no such curve, though single readings can be large; an effect the other way counts as inactive or inconclusive.

COc1ccc(CCNCc2ccncc2)cc1OC	none
Fc1ccc(CNCCc2ccc3c(c2)OCO3)cc1	TDP1 cell noCPT inconclusive
COC(=O)[C@@H](N)CCCN/C(N)=N/[N+](=O)[O-]	DT40 TDP1 CPT inconclusive (no result: TDP1 block, HepG2 viability, TGFb inhibitor, IL1B secr inh)
O=C(Cn1c(=O)oc2cc(S(=O)(=O)NCc3ccccc3)ccc21)NCc1ccc(Cl)cc1	TDP1 cell noCPT inconclusive, DT40 TDP1 CPT 13µM (no result: IL1B secr inh)
COc1ccccc1N=c1scc(-c2ccc(S(=O)(=O)N3CCCC3)cc2)n1C	TDP1 cell noCPT 2.91µM, DT40 TDP1 CPT 5.17µM, TGFb inhibitor inconclusive (no result: IL1B secr inh)
CN1CCCC2(CCN(C(=O)c3ccco3)CC2)C1	none (no result: TDP1 block, HepG2 viability, TGFb inhibitor, IL1B secr inh)
O=C(NCCSc1c(-c2ccccc2)[nH]c2ccccc12)c1ccc(S(=O)(=O)N2CCOCC2)cc1	TDP1 cell noCPT 8.2µM, DT40 TDP1 CPT 5.8µM, TGFb inhibitor inconclusive (no result: IL1B secr inh)
COc1ccc(OC(=O)N(C)C[C@H]2OCc3cnnn3CCCC(=O)N([C@H](C)CO)C[C@@H]2C)cc1	none (no result: TDP1 block)
C[C@@H]1CN([C@H](C)CO)C(=O)c2c(c3ccccc3n2C)-c2ccccc2CO[C@@H]1CN(C)Cc1ccc(O)cc1	TDP1 cell noCPT 14.6µM, DT40 TDP1 CPT 20.6µM, TGFb inhibitor inconclusive, IL1B secr inh inconclusive (no result: TDP1 block)
CN(C(=O)Cc1ccc(Cl)c(Cl)c1)[C@@H](CN1CCCC1)c1cccc(OCC(=O)O)c1	none (no result: HepG2 viability, TGFb inhibitor, IL1B secr inh)
Cc1cccc(C)c1-n1nnnc1C(C1CC1)N1CCC2(CC1)C(=O)NCN2c1ccccc1 (stereo unspecified)	TDP1 cell noCPT 15µM, DT40 TDP1 CPT 16µM, TGFb inhibitor inconclusive (no result: TDP1 block)
Cc1ccccc1CCNCc1ccc(Br)cc1	TDP1 cell noCPT inconclusive, DT40 TDP1 CPT inconclusive, TGFb inhibitor inconclusive, IL1B secr inh -65
O=c1oc2cccnc2n1CCS(=O)(=O)c1ccc(F)cc1	IL1B secr inh -66.2 (no result: TDP1 block)
O=C1NCN(c2ccccc2)C12CCN(C(c1nnnn1C1CCCCC1)C1CC1)CC2 (stereo unspecified)	TDP1 cell noCPT inconclusive, DT40 TDP1 CPT inconclusive, TGFb inhibitor inconclusive (no result: TDP1 block)
COc1ccc(C(c2nnnn2-c2c(C)cccc2C)N2CCC3(CC2)C(=O)NCN3c2ccccc2)cc1 (stereo unspecified)	TDP1 cell noCPT 21µM, DT40 TDP1 CPT 15µM, TGFb inhibitor inconclusive, IL1B secr inh -64 (no result: TDP1 block)
CCOc1ccc(C(=O)N2CCC(c3noc(-c4ccc(S(=O)(=O)N5CCCC5)cc4)n3)CC2)cc1	TDP1 cell noCPT 16µM, DT40 TDP1 CPT inconclusive, TGFb inhibitor inconclusive (no result: IL1B secr inh)
C[C@@H](Cc1ccc(OCC(=O)O)cc1)NC[C@H](O)c1cccc(Cl)c1	none (no result: HepG2 viability, TGFb inhibitor, IL1B secr inh)
Cc1ccc(Oc2cc(NN3CCCCC3)c([N+](=O)[O-])cc2[N+](=O)[O-])c([N+](=O)[O-])c1	TDP1 cell noCPT inconclusive, DT40 TDP1 CPT inconclusive (no result: TDP1 block)
CN(C)CC/C=C1/c2ccccc2Sc2ccc(Cl)cc21	TDP1 cell noCPT 29µM!, DT40 TDP1 CPT inconclusive, TGFb inhibitor inconclusive, IL1B secr inh -63!
Cc1ccc(C)c(N2CCN(C(=O)CCS(=O)(=O)c3ccc4c(c3)oc(=O)n4C)CC2)c1	TDP1 cell noCPT 14.6µM!, DT40 TDP1 CPT 16.4µM
O=P(Oc1ccccc1)(Oc1ccccc1)c1ccccc1	TDP1 block inconclusive, TDP1 cell noCPT 16.4µM, DT40 TDP1 CPT inconclusive
COC(=O)c1sc(NC(=O)/C=C/c2ccc(OC)c(OC)c2)c(C(=O)OC)c1C	TDP1 cell noCPT inconclusive (no result: IL1B secr inh)
Cc1cccc(C)c1-n1nnnc1C(c1ccccc1)N1CCC2(CC1)C(=O)NCN2c1ccccc1 (stereo unspecified)	TDP1 cell noCPT 21µM, DT40 TDP1 CPT 23µM, TGFb inhibitor inconclusive, IL1B secr inh inconclusive (no result: TDP1 block)
Cc1ccccc1S(=O)(=O)N(C)C[C@@H]1OCc2ccccc2-c2c(n(C)c3ccccc23)C(=O)N([C@H](C)CO)C[C@@H]1C	TDP1 cell noCPT 20.6µM, DT40 TDP1 CPT 16.4µM, TGFb inhibitor inconclusive (no result: TDP1 block)
C=C(COC(=O)CCC(=O)O)CC1CC(O)[C@]2(C)OC3CC4OC5C[C@]6(C)O[C@]7(C)CCC8OC9C[C@]%10(C)OC%11C(C)=CC(=O)OC%11CC%10OC9C[C@@H](C)C8OC7CC6O[C@]5(C)C/C=C\C4OC3CC2O1 (stereo partly specified)	TDP1 cell noCPT inconclusive, DT40 TDP1 CPT 13µM (no result: HepG2 viability)
